According to PubChem BioAssay (Tox21):
Records with an inconclusive call do not appear. Active and inactive are the calls of the source. Unless noted, calls follow the shape of the full dose curve.

Assays:
[1] = qHTS assay to identify small molecule antagonists of the sonic hedgehog signaling (Shh) pathway (AID 1259369); also: nearly all actives have a fitted effect of over 45% in size; also: potency is read from the fitted curve at half-maximal effect
Procedure, shortened: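 Cells are plated and held 4hr at 37 C, compounds (DMSO) are pinned in, conditioned medium is added to stimulate the pathway, and after 24hr luciferase reagent is added for 30min before luminescence is read.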

[2] = biological target: Estrogen receptor beta (Homo sapiens) (UniProt Q92731); assay: qHTS assay to identify small molecule antagonists of the estrogen receptor beta (ER-beta) signaling pathway (AID 1259378; active = well fitted inhibition curve with a large enough effect in the signal ratio in the repeat runs, not every such curve was filed as active; the % refers to the signal ratio; also: potency is read from the fitted curve at half-maximal effect)
Procedure, shortened: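 ER-beta-UAS-bla HEK293T cells in 2% charcoal-stripped FBS medium treated with compound plus 1nM final 17-beta-estradiol for 16 hr at 37C. Beta-lactamase reporter read by FRET substrate fluorescence after 2 hours at room temperature.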

[3] = qHTS assay to identify small molecule agonists of the androgen receptor (AR) signaling pathway in the presence of an antagonist - cell viability counter screen (AID 1259379; active = well fitted curve in the direction sought with a large enough effect in the repeat runs; an effect the other way counts as inactive or inconclusive;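 also: MDA-kb2 human breast cancer cells carrying an MMTV luciferase reporter; series mostly up to about 92 µM; nearly all actives have a fitted effect of over 25% in size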)
Procedure, shortened: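 Cytotoxicity is assessed by CellTiter-Fluor in MDA-kb2 cells carrying an MMTV-driven luciferase reporter. Cells receive 3.0uM nilutamide plus compounds at 15 concentrations and incubate 16 hr at 37C without CO2 before fluorescence reading.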

[4] = qHTS assay to identify small molecule agonists of the estrogen receptor beta (ER-beta) signaling pathway - cell viability counter screen (AID 1259380; active = well fitted curve in the direction sought with a large enough effect in the repeat runs; an effect the other way counts as inactive or inconclusive; also: nearly all actives have a fitted effect of over 30% in size)
Procedure, shortened: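 Cytotoxicity is measured in parallel with the reporter screen: after 16 hr compound exposure at 37C and a 2 hr LiveBLAzer step, CellTiter-Glo is added to the same ER-beta-UAS-bla HEK293T wells and luminescence read after 30 min.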

[5] = biological target: Androgen receptor (Homo sapiens) (UniProt P10275); assay: qHTS assay to identify small molecule agonists of the androgen receptor (AR) signaling pathway in the presence of an antagonist (AID 1259381); also: nearly all actives have a fitted effect of over 15% in size
Procedure, shortened: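 Agonist-mode confirmation screen: human MDA-kb2 cells stably expressing luciferase under an MMTV promoter bearing AR and GR response elements, co-treated with 3.0uM nilutamide (final). Luminescence measured after 16hr compound incubation.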

[6] = qHTS assay to identify small molecule antagonists of the estrogen receptor beta (ER-beta) signaling pathway - cell viability counter screen (AID 1259382; active = well fitted curve in the direction sought with a large enough effect in the repeat runs; an effect the other way counts as inactive or inconclusive; also: series mostly up to about 92 µM; nearly all actives have a fitted effect of over 55% in size)
Procedure, shortened: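 Cytotoxicity counter screen multiplexed with the beta-lactamase antagonist assay: GripTite HEK293T ER-beta-bla cells were treated 16 hr with test chemicals in the presence of 1nM 17-beta-estradiol, and viability was measured by CellTiter-Glo.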

[7] = biological target: Estrogen receptor (Homo sapiens) (UniProt P03372); assay: qHTS assay to identify small molecule agonists of the estrogen receptor alpha (ER-alpha) signaling pathway in the presence of an antagonist (AID 1259383); also: top concentration of the series differs between compounds; nearly all actives have a fitted effect of over 15% in size
Procedure, shortened: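 Agonist-mode confirmation in the presence of the ER antagonist ICI-182,780 at 10.0nM final. Breast-derived VM7Luc4E2 reporter cells were exposed to compounds for 22hr, and ERE-driven luciferase was quantified by luminescence.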

[8] = qHTS assay to identify small molecule agonists or antagonists of the thyroid stimulating hormone receptor (TSHR) signaling pathway - wild type cell line counter screen (AID 1259384)
Procedure, shortened: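 Wild-type Hek293 cells, 800/well, 18 h at 37C, then compound with Ro20-1724 for 30 min RT. cAMP by HTRF (cAMP-d2/anti-cAMP cryptate), 1 h RT, fluorescence read. 15 concentrations, triplicates.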

[9] = biological target: Thyrotropin receptor (Homo sapiens) (UniProt P16473); assay: qHTS assay to identify small molecule antagonists of the thyroid stimulating hormone receptor (TSHR) signaling pathway (AID 1259385); also: nearly all actives have a fitted effect of over 20% in size
Procedure, shortened: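 TSHR-HEK293 cells (800/well) plated 18 h, then compounds with Ro20-1724 and TSH at 1.5 ng/mL final, 30 min at room temperature. cAMP quantified by HTRF (cAMP-d2/anti-cAMP-cryptate, 1 h); 15 concentrations in triplicate.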

[10] = biological target: Estrogen receptor beta (Homo sapiens) (UniProt Q92731); assay: qHTS assay to identify small molecule agonists of the estrogen receptor beta (ER-beta) signaling pathway (AID 1259377; active = well fitted activation curve with a large enough effect in the signal ratio in the repeat runs, not every such curve was filed as active; the % refers to the signal ratio)
Procedure, shortened: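 A UAS-controlled beta-lactamase reporter in ER-beta-UAS-bla HEK293T cells reports receptor activation. Compounds act for 16 hr at 37C in 2% charcoal-stripped serum, and a FRET substrate is read by fluorescence after 2 hours.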

Measured: Potency

Chain of Androgen receptor (Homo sapiens) (P10275 whole entry, looked up): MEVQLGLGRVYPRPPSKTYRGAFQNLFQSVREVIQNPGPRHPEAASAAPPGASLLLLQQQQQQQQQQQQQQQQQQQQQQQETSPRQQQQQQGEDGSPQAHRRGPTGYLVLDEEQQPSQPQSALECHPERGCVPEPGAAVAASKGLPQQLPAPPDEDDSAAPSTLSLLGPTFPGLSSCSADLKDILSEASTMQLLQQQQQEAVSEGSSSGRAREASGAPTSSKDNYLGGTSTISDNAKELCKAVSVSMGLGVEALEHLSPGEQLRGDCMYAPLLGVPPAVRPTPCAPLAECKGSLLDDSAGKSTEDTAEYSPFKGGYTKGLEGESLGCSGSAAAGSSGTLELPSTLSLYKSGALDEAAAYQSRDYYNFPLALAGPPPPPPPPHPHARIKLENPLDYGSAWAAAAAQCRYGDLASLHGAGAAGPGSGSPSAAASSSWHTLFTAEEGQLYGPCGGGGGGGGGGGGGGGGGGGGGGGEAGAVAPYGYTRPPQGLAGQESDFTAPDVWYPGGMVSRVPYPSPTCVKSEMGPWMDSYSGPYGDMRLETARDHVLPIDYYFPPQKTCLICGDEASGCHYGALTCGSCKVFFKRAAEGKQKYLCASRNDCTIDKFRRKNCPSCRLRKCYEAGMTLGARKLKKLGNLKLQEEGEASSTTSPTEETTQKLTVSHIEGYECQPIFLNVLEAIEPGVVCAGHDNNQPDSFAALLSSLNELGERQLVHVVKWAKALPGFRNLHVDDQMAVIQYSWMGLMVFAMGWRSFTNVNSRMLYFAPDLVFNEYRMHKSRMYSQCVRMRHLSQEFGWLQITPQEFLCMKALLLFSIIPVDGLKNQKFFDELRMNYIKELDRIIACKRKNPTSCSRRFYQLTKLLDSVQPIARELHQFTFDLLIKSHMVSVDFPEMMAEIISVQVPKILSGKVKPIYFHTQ
Chain of Estrogen receptor beta (Homo sapiens) (Q92731 whole entry, looked up): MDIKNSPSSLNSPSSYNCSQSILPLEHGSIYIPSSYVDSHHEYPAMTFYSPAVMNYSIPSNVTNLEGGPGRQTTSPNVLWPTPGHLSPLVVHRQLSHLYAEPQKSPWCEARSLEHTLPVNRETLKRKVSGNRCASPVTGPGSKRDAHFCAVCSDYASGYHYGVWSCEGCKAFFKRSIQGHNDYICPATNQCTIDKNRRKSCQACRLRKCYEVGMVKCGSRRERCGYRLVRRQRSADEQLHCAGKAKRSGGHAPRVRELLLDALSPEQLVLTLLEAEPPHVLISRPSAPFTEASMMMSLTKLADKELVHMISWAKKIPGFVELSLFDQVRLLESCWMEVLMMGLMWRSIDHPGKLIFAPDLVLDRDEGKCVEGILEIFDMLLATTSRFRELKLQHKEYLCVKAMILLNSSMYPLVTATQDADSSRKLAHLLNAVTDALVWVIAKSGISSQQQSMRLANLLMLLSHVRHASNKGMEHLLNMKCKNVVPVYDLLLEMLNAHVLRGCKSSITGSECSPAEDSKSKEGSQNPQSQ
Chain of Estrogen receptor (Homo sapiens) (P03372 whole entry, looked up): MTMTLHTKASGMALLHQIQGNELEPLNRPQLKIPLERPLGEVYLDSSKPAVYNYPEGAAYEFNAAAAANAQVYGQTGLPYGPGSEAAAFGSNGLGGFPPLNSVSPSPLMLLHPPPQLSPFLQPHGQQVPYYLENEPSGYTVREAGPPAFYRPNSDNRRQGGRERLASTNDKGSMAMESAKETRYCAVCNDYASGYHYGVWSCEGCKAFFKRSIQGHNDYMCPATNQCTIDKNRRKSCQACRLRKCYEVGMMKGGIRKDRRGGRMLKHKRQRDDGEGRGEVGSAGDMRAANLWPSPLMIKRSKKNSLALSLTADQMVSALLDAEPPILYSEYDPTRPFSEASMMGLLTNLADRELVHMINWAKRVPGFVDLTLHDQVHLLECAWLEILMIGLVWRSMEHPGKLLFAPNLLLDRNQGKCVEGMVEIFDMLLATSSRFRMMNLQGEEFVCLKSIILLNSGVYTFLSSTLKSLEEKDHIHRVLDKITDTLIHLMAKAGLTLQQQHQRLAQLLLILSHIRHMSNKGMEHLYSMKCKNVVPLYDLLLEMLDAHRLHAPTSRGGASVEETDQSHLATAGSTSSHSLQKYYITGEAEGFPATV
Chain of Thyrotropin receptor (Homo sapiens) (P16473 whole entry, looked up): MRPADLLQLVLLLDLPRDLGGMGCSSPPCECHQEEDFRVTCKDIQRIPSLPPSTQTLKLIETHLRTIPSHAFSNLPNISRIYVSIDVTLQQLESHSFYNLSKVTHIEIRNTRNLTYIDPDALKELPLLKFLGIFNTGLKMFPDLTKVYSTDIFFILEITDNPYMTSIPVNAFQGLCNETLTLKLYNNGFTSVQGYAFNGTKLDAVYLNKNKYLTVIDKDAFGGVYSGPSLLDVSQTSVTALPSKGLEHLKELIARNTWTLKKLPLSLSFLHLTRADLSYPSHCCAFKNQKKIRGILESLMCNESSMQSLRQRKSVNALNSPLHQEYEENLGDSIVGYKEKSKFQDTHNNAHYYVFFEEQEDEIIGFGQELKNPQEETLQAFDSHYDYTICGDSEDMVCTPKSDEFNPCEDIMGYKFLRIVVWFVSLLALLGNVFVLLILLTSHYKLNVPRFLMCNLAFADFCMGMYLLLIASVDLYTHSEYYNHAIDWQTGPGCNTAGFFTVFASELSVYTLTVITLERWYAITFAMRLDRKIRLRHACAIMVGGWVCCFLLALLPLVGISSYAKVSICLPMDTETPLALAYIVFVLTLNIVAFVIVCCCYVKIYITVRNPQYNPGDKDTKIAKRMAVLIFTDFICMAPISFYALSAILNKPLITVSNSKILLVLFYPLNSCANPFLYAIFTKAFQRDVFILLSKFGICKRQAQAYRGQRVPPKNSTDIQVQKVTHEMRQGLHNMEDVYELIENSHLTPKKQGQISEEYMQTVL

COC(=O)c1c(C(F)F)nc(C(F)(F)F)c(C2=NCCS2)c1CC(C)C
inactive: [1] | [2] | [3] | [4] | [5] | [6] | [7] | [8] | [9]

O=c1oc2ccccc2c(O)c1C1CCCc2ccccc21 (stereo unspecified)
inactive: [1] | [10] | [2] | [3] | [6] | [7]

BrCCCCCCBr
inactive: [10] | [2] | [3] | [6] | [7] | [8] | [9]
active: [1] 24.3 µM

ClCC(Cl)(Cl)Cl
inactive: [1] | [2] | [3] | [4] | [6] | [7]

CCOP(=O)(OCC)OP(=O)(OCC)OCC
inactive: [1] | [2] | [3] | [4] | [5] | [6] | [8] | [9]

CCOP(=S)(OCC)Oc1cc(-c2ccccc2)on1
inactive: [1] | [2] | [3] | [4] | [6] | [7] | [8]

Cc1coc2c1CCC(C)C2 (stereo unspecified)
inactive: [1] | [2] | [3] | [4] | [6] | [7] | [8] | [9]

[O]=[Cd]
inactive: [1] | [3] | [4] | [6] | [7] | [8] | [9]

Cc1ccccc1CO[C@@H]1C[C@@]2(C(C)C)CC[C@]1(C)O2
inactive: [1] | [3] | [4] | [5] | [6] | [8]

CC1COC2(c3ccccc3Cl)c3cc(Cl)ccc3NC(=O)CN12 (stereo unspecified)
active: [1] 29.8 µM | [2] 26.6 µM
inactive: [3] | [5] | [6] | [7] | [8] | [9]

COC(=O)C(C)Oc1ccc(Oc2ccc(Cl)cc2Cl)cc1 (stereo unspecified)
inactive: [1] | [2] | [3] | [4] | [6] | [8] | [9]

O=C(Cc1ccccc1)OCc1ccccc1
inactive: [1] | [2] | [3] | [6] | [7] | [8] | [9]

CCCCOC(=O)c1ccccc1C(=O)O
inactive: [1] | [2] | [3] | [5] | [6] | [8] | [9]

CCN(CC)C(C)C(=O)c1ccccc1 (stereo unspecified)
inactive: [1] | [3] | [4] | [5] | [7] | [8] | [9]

Nc1n[nH]c(N)n1
inactive: [1] | [2] | [4] | [8] | [9]
